Assay outcomes (PubChem)
Sampled rows, rich in hits. Any-hit rate of the full collection: about 2.1%.
ID4 binder – binders of human ID4 protein, primary screen, biochemical, small molecule microarray, single point; DNA-binding protein inhibitor ID-4 (Homo sapiens), P47928; Flag-ID4 binding, fluorescence F/B; calls only; hit rate 1.2% among 31,000; call rule not given here;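 also: a binder raises fluorescence above local background on the spot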
Target sequence (P47928 whole entry, looked up): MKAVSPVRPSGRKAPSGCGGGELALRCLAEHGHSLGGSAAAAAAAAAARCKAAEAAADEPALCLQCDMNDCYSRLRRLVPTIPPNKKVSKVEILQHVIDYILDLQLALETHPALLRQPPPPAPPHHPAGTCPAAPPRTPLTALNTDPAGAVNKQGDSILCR
mut p53 react – mutant p53 pathway re-activators, primary screen, cell-based, SW480, luciferase, single point, HTS | SW480 PUMA-promoter luciferase, p53 mutant reactivation | activation, % at 9.98 µM | hit rate 1.5% among 28,000 | AID 624151, 2012; in the data active = activation above about 52%
The depositor's hits bear a star; i = inactive; nt = not tested or not shown; + = active, no number.

SMILES	ID4 binder	mut p53 react
COc1ccc(-c2nc(SCC(=O)Nc3cccc(C(F)(F)F)c3)n[nH]2)cc1	i	-9
COCCOC(=O)N1C(=O)[C@@]2(c3ccccc31)[C@H](c1ccccc1OCCO)N1[C@H](c3ccccc3)[C@H](c3ccccc3)OC(=O)[C@H]1[C@@H]2C(N)=O	+	nt
COC(=O)c1cc(C)sc1NC(=S)NCCn1cc(Cl)cn1	i	-10
Cc1nc(SCC(=O)Nc2cccc(C(=O)O)c2)[nH]c(=O)c1C	i	1
CS(=O)(=O)N(CC(=O)Nc1cccc(F)c1)c1cccc2ccccc12	i	-5
COc1ccc(CN(C)C[C@H]2Oc3ccc(NC(=O)Cc4cn(C)c5ccccc45)cc3CC(=O)N([C@@H](C)CO)C[C@H]2C)cc1	i	-7
COc1ccc(Br)cc1CNCCN1CCOCC1	i	-2
C[C@H]1CN([C@@H](C)CO)C(=O)c2cc(NC(=O)C3CC3)ccc2O[C@H]1CN(C)S(=O)(=O)c1cn(C)cn1	i	6
Cc1c(Br)ccc(NC(=O)CSc2nnc(-c3ccc(Cl)cc3)n2C)c1C	i	107*
Cc1ccc(-c2nc3ccccc3s2)cc1NC(=O)COc1ccccc1	i	54*
Cc1cccc(C)c1NC(=O)CSc1nc(-c2ccccc2)c(-c2ccccc2)[nH]1	i	-8
Cc1ccccc1-c1ccc2c(c1)O[C@H](CN(C)C(=O)Nc1ccc(F)cc1)[C@@H](C)CN([C@H](C)CO)S2(=O)=O	nt	-12
C[C@@H]1CN([C@H](C)CO)C(=O)c2cc(NS(C)(=O)=O)ccc2O[C@H]1CN(C)Cc1ccccc1	i	0
COc1ccc(OCC(=O)Nc2ccccc2C(=O)Nc2ccccc2)cc1	i	6
O=C1c2cccc3cccc(c23)C(=O)N1CCCSc1n[nH]c(-c2ccc(F)cc2)n1	i	55*
COc1ccc(OC)c(NC(=O)COc2ccc3c(=O)c(-c4ccc(OC)c(OC)c4)c(C(F)(F)F)oc3c2)c1	i	-42
O=C(C[C@H]1CC[C@@H](NC(=O)c2cnccn2)[C@H](CO)O1)NCc1ccccc1F	i	nt
COc1ccc(-c2nc3ccccc3s2)cc1NC(=O)COc1cccc(C)c1	i	66*
C[C@@H]1CN([C@H](C)CO)C(=O)c2cc(-c3ccc(C#N)cc3)cnc2O[C@H]1CN(C)Cc1ccncc1	+	7
Cc1cc(OCC(=O)Nc2ccccc2C(=O)Nc2ccccc2)ccc1Cl	i	3
COc1ccc(-c2nc3ccccc3s2)cc1NC(=O)COc1ccccc1[N+](=O)[O-]	i	28
O=C(NCc1ccc(F)cc1)[C@H]1C[C@H]2C(=O)N3CCC[C@H]3C(=O)N2[C@H]1c1cccc(OCCO)c1	+	nt
C[C@H](CO)N1C[C@H](C)[C@H](CN(C)C(=O)C2CCCCC2)OCCCC[C@H](C)Oc2ccc(N(C)C)cc2C1=O	i	-9
COc1ccc2nc(Nc3nc(CSc4ccc(Cl)cc4)cc(=O)[nH]3)nc(C)c2c1	i	6
Cc1cccnc1NC(=O)C(C)Oc1ccccc1 (stereo unspecified)	i	-14
SMILES	ID4 binder	mut p53 react
CCC(=O)Nc1ccc(Cl)c(NC(=O)COc2ccccc2C)c1	i	107*
C[C@@H]1CCCCO[C@@H](CN(C)S(=O)(=O)c2cccs2)[C@@H](C)CN([C@@H](C)CO)C(=O)c2cc(NC(=O)Cc3ccccc3)ccc2O1	i	2
Cc1ccc(OCCSc2nc(C)cc(=O)[nH]2)c(I)c1	i	30
O=C(C[C@H]1C=C[C@@H](NC(=O)c2ccc(F)cc2)[C@@H](CO)O1)NCCc1ccccc1	i	nt
C[C@@H]1CN([C@H](C)CO)C(=O)c2cc(-c3ccc(C(=O)N(C)C)cc3)cnc2O[C@H]1CN(C)C	+	nt
COc1cccc(NC(=O)/C=C/c2ccc(Cl)cc2)c1	i	94*
Cc1cc(I)cnc1NC(=S)NC(=O)c1ccco1	i	76*
Cc1cccc(CN(C)C[C@H]2OCc3cn(nn3)CCCC(=O)N([C@H](C)CO)C[C@H]2C)c1	i	nt
O=C1/C(=C/c2ccc(N3CCOCC3)cc2)CCC1C1CCCC1 (stereo unspecified)	i	65*
C[C@@H]1CN([C@@H](C)CO)C(=O)c2cccc(NC(=O)c3nc4ccccc4s3)c2O[C@H]1CN(C)C(=O)Nc1cccc2ccccc12	i	-6
N#Cc1c(NC(=O)Cn2c(=O)oc3ccccc32)oc(-c2ccccc2)c1-c1ccccc1	+	-8
Cc1cc(C)nc(SCC(=O)Nc2cccc(C(=O)O)c2)n1	+	2
O=C1NC(=S)N(S(=O)(=O)c2cccc3cccnc23)C1Cc1ccccc1 (stereo unspecified)	i	-18
Cc1ccccc1OCC(=O)NC(=S)Nc1ccccc1-c1nc2ccccc2s1	i	2
C[C@H]1CN([C@@H](C)CO)C(=O)c2cc(-c3ccncc3)cnc2O[C@@H]1CN(C)C	+	nt
Cn1c(SCC(=O)Nc2ccc(I)cc2)nnc1-c1ccc(Cl)cc1	i	-13
O=C1NCC(=O)N2[C@@H]1C[C@@H](C(=O)NCc1ccc(F)cc1)[C@H]2c1cccc(OCCO)c1	+	nt
C=CC1(C)C[C@H](OC(=O)C(C)CO)[C@H]2C(=C)C(=O)O[C@@H]2C1C(=C)CO (stereo partly specified)	nt	-22
C[C@@H]1CN([C@@H](C)CO)C(=O)Cc2cc(NC(=O)C3CC3)ccc2O[C@@H]1CN(C)C(=O)Nc1ccc(F)cc1	i	2
c1cnc(SCCCCOc2ccc3c(c2)CCC3)nc1	i	71*
O=C(NCc1ccc(F)cc1)[C@@H]1C[C@@H]2C(=O)N3CCC[C@H]3C(=O)N2[C@@H]1c1cccc(OCCO)c1	i	nt
O=C(Nc1cccc(O)c1)c1cc(S(=O)(=O)N2CCOCC2)ccc1Cl	i	-3
CC(C)CC#Cc1cnc2c(c1)C(=O)N([C@H](C)CO)C[C@@H](C)[C@@H](CN(C)Cc1cccc(F)c1)O2	i	nt
Nc1[nH]nc2nc3ccccc3nc12	nt	64*
COc1ccc2nc(NC3=NC(c4ccccc4)CC(=O)N3)nc(C)c2c1 (stereo unspecified)	+	-8
SMILES	ID4 binder	mut p53 react
C[C@H]1CN([C@@H](C)CO)C(=O)Cc2cc(NC(=O)Cc3ccccc3)ccc2O[C@@H]1CN(C)C(=O)Nc1ccc2c(c1)OCO2	i	8
C[C@@H]1CN([C@H](C)CO)C(=O)c2cc(C#Cc3ccccn3)cnc2O[C@@H]1CN(C)Cc1cccnc1	nt	14
Cn1c(SCC(=O)Nc2ccc(S(N)(=O)=O)cc2)nnc1-c1ccccc1Cl	i	1
CCCN(C)C[C@H]1Oc2ncc(-c3cccc(C(=O)N(C)C)c3)cc2C(=O)N([C@H](C)CO)C[C@H]1C	i	nt
COc1ccc(-c2cc(=O)c3c(OC)c(OC)c(OC)c(OC)c3o2)cc1OC	i	nt
Cn1c2ccccc2c2nnc(SCCN3CCCCC3)nc21	+	5
Cc1cc(NC(=O)CSc2nnnn2-c2ccccc2)ccc1Cl	i	-12
Cc1c(NC(=O)COc2ccc(Br)cc2)cccc1-c1nc2ncccc2o1	i	54*
COC(=O)c1cc(NC(=O)CSC2=NCCS2)cc(C(=O)OC)c1	i	2
C[C@@H]1CN([C@H](C)CO)C(=O)Cc2cc(NC(=O)Cc3ccccc3)ccc2O[C@H]1CN(C)Cc1ccncc1	i	0
C[C@H]1CCCCO[C@@H](CN(C)C(=O)c2ccncc2)[C@@H](C)CN([C@@H](C)CO)C(=O)c2cc(NS(=O)(=O)c3ccccc3)ccc2O1	+	0
COc1ccccc1OCC(=O)Nc1cc(C(=O)Nc2ccccc2C(=O)O)ccc1C	i	8
